Reference: PubChem BioAssay (Tox21)
Results filed as inconclusive are left out. The source made the active and inactive calls. Unless noted, calls come from the whole dose curve; as a rule, active = well fitted curve in the direction sought with a large enough effect in the repeat runs; inconclusive = weak or mixed curves; inactive = no such curve, though single readings can be large; an effect the other way counts as inactive or inconclusive.

What was measured:
[1] = target: Thyrotropin-releasing hormone receptor (Homo sapiens) (UniProt P34981); assay: qHTS assay to identify small molecule agonists of the thyrotropin-releasing hormone receptor (TRHR) signaling pathway (AID 1346891; calls by dose curve; note: series mostly up to about 58 µM)
Summary of the method: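 Intracellular calcium rise, read as fluorescence every second for 3 min, served as the agonist signal in dye-loaded HEK293 cells expressing TRHR; each compound ran at 15 concentrations in triplicate.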

[2] = Human pregnane X receptor (PXR) small molecule agonists, qHTS cell viability counter screen (AID 1346977); note: nearly all actives have a fitted effect of over 50% in size; note: potency is the fitted concentration of half-maximal effect
Summary of the method: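 PXR-Luc HepG2, 2,000 cells/well, 5% charcoal-stripped FBS; 5hr settle; cpd 24hr, 37C/5% CO2; CellTiter-Fluor at 23hr, read 1hr later (fluorescence).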

[3] = Caspase-3/7 induction in HepG2 cells by small molecules, qHTS assay (AID 1346978); note: nearly all actives have a fitted effect of over 15% in size
Summary of the method: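 Caspase-3/7 induction was measured by Caspase-Glo 3/7 luminescence (30 min, room temperature) after a 17 hr compound exposure of wild-type HepG2 cells seeded at 2,000 per well and pre-incubated 5 hr.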

[4] = Caspase-3/7 induction in CHO-K1 cells by small molecules, qHTS cell viability counter screen (AID 1346979); note: nearly all actives have a fitted effect of over 35% in size
Summary of the method: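 Cells (CHO-K1, wild type) are plated at 1,500 per well and incubated 5hr. Test compounds in DMSO are then pinned in, followed by 16hr at 37C and 5% CO2. Viability is read by CellTiter-Fluor fluorescence after 1hr.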

[5] = Caspase-3/7 induction in CHO-K1 cells by small molecules, qHTS assay (AID 1346980); note: nearly all actives have a fitted effect of over 15% in size
Summary of the method: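 Luminescent Caspase-Glo 3/7 read (30min, room temperature) quantified apoptosis induction. Cells were wild-type CHO-K1, treated with compound for 17hr at 37 C and 5% CO2.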

[6] = Caspase-3/7 induction in HepG2 cells by small molecules, qHTS cell viability counter screen (AID 1346981); note: series mostly up to about 92 µM; nearly all actives have a fitted effect of over 30% in size
Summary of the method: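 Fluorescence read-out of live-cell protease activity (CellTiter-Fluor) after 1 hr with reagent. This was measured in the same wells as the caspase-3/7 luminescence, on HepG2 cells exposed to DMSO-dissolved compounds for 16 hr at 37 C.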

[7] = target: Nuclear receptor subfamily 1 group I member 2 (Homo sapiens) (UniProt O75469); assay: Human pregnane X receptor (PXR) small molecule agonists, qHTS assay (AID 1346982); note: nearly all actives have a fitted effect of over 35% in size; note: potency is the fitted concentration of half-maximal effect
Summary of the method: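 HepG2 PXR-Luc reporter line, 5% charcoal-stripped FBS; 5 hr pre-incubation, compound (DMSO) 24 hr at 37 C/5% CO2; ONE-Glo 30 min RT; luminescence read-out.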

[8] = target: Nuclear receptor subfamily 1 group I member 2 (Homo sapiens) (UniProt O75469); assay: CYP3A4 induction through human pregnane X receptor (PXR) by small molecules, qHTS assay (AID 1346984); note: nearly all actives have a fitted effect of over 40% in size
Summary of the method: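 HepG2-derived DPX-2 line carrying PXR plus a CYP3A4-promoter luciferase reporter; cells plated 5 hr, compound-exposed 24 hr at 37C. CYP3A4 activity probed with 3uM (final) Luciferin-IPA for 3hr, then luciferase read after One-Glo.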

[9] = target: Nuclear receptor subfamily 1 group I member 2 (Homo sapiens) (UniProt O75469); assay: Human pregnane X receptor (PXR) activation by small molecules, qHTS assay (AID 1346985); note: nearly all actives have a fitted effect of over 40% in size; note: potency is the fitted concentration of half-maximal effect
Summary of the method: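 DPX-2 cells (HepG2 co-transfected with a PXR response element and a CYP3A4-promoter luciferase construct) were seeded at 2,000 per well, rested 5 hr at 37C, then exposed to DMSO-dissolved compounds for 24 hr. Activation was read as luciferase luminescence.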

[10] = target: Cytochrome P450 2D6 (Homo sapiens) (UniProt P10635); assay: Cytochrome P450 Family 2 Subfamily D Member 6 (CYP2D6) small molecule antagonists: luciferase reporter qHTS assay (AID 1671196); note: nearly all actives have a fitted effect of over 50% in size; note: potency is the fitted concentration of half-maximal effect
Summary of the method: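 Luminogenic proluciferin substrate, CYP2D6 enzyme; 10 min RT preincubation with compound, NADPH regeneration system added, 1 h RT. Stop/detection reagent, 20 min RT, luminescence read (RLU). Signal proportional to CYP activity.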

[11] = target: Cytochrome P450 2C19 (Homo sapiens) (UniProt P33261); assay: Cytochrome P450 Family 2 Subfamily C Member 19 (CYP2C19) small molecule antagonists: luciferase reporter qHTS assay (AID 1671197); note: nearly all actives have a fitted effect of over 65% in size; note: potency is the fitted concentration of half-maximal effect
Summary of the method: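 Light output is proportional to CYP2C19 activity: proluciferin substrate is converted to luciferin, then detected by a luciferin detection reagent that also stops the 1 h, 37C NADPH-driven reaction. Ketoconazole serves as positive control.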

[12] = target: Cytochrome P450 2C9 (Homo sapiens) (UniProt P11712); assay: Cytochrome P450 Family 2 Subfamily C Member 9 (CYP2C9) small molecule antagonists: luciferase reporter qHTS assay (AID 1671198); note: nearly all actives have a fitted effect of over 50% in size; note: potency is the fitted concentration of half-maximal effect
Summary of the method: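 Enzyme-substrate mix preincubated with compound 10 min at room temperature; reaction started with NADPH regeneration solution, 1 h 37C. Luminescent luciferin product read after 20 min detection reagent.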

[13] = target: Cytochrome P450 1A2 (Homo sapiens) (UniProt P05177); assay: Cytochrome P450 Family 1 Subfamily A Member 2 (CYP1A2) small molecule antagonists: luciferase reporter qHTS assay (AID 1671199); note: nearly all actives have a fitted effect of over 50% in size; note: potency is the fitted concentration of half-maximal effect
Summary of the method: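 Luminescence readout (relative luminescence units) after luciferin detection reagent, 20 min RT. Preceded by 1 h room-temperature CYP1A2 reaction with NADPH regeneration solution following 10 min compound preincubation with enzyme and proluciferin substrate. Furafylline positive control.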

[14] = target: Voltage-gated inwardly rectifying potassium channel KCNH2 (Homo sapiens) (UniProt Q12809); assay: Human Ether-a-go-go-Related Gene (hERG) channel small molecule antagonists: fluorescence cell-based qHTS assay (AID 1671200); note: nearly all actives have a fitted effect of over 50% in size; note: potency is the fitted concentration of half-maximal effect
Summary of the method: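 Channel function was assessed by thallium flux. Cells seeded the previous day and kept at 37 C took up FluxOR II dye over 1 h in the dark at room temperature, then sat another 10 min before stimulation.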

[15] = target: Cytochrome P450 3A4 (Homo sapiens) (UniProt P08684); assay: Cytochrome P450 Family 3 Subfamily A Member 4 (CYP3A4) small molecule antagonists: luciferase reporter qHTS assay (AID 1671201); note: nearly all actives have a fitted effect of over 50% in size; note: potency is the fitted concentration of half-maximal effect
Summary of the method: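 Compounds in DMSO were pin-transferred onto CYP3A4 enzyme-substrate mix and held 10 min at room temperature. NADPH regenerating solution started the reaction for 1 h; luciferin detection reagent stopped it, and luminescence was read after 20 min.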

Measured: Potency

Chain of Cytochrome P450 2D6 (Homo sapiens) (P10635 whole entry, looked up): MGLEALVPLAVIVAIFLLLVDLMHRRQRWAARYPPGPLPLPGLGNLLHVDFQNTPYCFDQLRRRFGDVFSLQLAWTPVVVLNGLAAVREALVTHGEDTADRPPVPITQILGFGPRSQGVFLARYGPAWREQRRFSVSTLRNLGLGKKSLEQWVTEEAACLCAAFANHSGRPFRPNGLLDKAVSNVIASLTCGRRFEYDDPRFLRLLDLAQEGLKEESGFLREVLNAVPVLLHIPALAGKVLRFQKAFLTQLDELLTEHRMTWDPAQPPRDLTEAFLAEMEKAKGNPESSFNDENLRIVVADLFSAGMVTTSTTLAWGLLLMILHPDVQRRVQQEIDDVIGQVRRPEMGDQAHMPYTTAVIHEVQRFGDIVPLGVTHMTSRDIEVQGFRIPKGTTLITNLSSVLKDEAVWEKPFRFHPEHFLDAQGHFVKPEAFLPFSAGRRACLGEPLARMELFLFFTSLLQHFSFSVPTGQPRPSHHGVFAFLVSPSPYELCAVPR
Chain of Cytochrome P450 3A4 (Homo sapiens) (P08684 whole entry, looked up): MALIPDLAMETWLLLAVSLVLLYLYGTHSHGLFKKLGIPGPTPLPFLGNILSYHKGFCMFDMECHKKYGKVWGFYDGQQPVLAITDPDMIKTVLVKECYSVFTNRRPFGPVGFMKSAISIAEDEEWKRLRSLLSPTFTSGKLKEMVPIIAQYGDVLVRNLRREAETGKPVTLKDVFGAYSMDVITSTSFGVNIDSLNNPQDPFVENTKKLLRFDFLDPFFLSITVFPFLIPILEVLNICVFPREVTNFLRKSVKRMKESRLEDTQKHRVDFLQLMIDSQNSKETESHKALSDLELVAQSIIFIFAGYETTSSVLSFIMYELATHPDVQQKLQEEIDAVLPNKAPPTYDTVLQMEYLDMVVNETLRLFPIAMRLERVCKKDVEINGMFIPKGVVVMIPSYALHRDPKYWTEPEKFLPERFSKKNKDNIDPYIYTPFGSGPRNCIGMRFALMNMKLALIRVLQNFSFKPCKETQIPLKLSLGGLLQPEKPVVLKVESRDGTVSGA
Chain of Cytochrome P450 1A2 (Homo sapiens) (P05177 whole entry, looked up): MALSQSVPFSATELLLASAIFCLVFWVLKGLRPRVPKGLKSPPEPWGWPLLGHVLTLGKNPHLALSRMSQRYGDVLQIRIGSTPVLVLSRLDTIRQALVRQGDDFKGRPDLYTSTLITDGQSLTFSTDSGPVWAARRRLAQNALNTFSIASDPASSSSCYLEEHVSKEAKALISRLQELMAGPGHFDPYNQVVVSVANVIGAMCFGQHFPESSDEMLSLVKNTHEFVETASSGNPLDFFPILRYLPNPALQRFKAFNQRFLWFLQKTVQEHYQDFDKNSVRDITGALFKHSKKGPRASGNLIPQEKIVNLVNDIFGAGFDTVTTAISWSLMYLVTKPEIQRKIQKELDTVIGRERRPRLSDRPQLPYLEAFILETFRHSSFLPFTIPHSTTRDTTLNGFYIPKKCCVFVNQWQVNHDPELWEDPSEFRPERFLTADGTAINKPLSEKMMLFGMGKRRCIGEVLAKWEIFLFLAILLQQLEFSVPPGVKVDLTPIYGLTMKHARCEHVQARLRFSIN
Chain of Cytochrome P450 2C9 (Homo sapiens) (P11712 whole entry, looked up): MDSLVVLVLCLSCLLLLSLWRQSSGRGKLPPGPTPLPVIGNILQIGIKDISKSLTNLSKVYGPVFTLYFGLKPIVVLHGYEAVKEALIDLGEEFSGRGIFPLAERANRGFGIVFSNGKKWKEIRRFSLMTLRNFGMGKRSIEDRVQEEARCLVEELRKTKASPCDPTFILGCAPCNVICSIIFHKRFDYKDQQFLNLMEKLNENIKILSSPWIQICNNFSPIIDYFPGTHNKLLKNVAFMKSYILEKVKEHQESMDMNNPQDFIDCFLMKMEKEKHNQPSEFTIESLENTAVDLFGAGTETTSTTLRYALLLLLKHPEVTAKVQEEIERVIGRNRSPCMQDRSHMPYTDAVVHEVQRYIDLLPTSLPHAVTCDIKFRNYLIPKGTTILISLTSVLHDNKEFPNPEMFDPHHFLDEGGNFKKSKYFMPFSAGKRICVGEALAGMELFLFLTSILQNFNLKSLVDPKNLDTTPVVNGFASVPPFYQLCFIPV
Chain of Nuclear receptor subfamily 1 group I member 2 (Homo sapiens) (O75469 whole entry, looked up): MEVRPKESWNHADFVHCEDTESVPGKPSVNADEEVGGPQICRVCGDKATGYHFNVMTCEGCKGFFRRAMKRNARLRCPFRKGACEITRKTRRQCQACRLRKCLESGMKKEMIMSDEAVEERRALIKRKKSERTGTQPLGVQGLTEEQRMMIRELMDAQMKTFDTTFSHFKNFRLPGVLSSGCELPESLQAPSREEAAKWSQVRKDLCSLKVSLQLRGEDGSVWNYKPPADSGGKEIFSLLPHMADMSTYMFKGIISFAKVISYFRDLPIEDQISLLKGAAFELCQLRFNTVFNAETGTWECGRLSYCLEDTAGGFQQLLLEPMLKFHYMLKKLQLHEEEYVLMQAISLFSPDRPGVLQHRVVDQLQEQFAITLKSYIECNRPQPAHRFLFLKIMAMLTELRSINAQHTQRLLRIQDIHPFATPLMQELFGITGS
Chain of Voltage-gated inwardly rectifying potassium channel KCNH2 (Homo sapiens) (Q12809 whole entry, looked up): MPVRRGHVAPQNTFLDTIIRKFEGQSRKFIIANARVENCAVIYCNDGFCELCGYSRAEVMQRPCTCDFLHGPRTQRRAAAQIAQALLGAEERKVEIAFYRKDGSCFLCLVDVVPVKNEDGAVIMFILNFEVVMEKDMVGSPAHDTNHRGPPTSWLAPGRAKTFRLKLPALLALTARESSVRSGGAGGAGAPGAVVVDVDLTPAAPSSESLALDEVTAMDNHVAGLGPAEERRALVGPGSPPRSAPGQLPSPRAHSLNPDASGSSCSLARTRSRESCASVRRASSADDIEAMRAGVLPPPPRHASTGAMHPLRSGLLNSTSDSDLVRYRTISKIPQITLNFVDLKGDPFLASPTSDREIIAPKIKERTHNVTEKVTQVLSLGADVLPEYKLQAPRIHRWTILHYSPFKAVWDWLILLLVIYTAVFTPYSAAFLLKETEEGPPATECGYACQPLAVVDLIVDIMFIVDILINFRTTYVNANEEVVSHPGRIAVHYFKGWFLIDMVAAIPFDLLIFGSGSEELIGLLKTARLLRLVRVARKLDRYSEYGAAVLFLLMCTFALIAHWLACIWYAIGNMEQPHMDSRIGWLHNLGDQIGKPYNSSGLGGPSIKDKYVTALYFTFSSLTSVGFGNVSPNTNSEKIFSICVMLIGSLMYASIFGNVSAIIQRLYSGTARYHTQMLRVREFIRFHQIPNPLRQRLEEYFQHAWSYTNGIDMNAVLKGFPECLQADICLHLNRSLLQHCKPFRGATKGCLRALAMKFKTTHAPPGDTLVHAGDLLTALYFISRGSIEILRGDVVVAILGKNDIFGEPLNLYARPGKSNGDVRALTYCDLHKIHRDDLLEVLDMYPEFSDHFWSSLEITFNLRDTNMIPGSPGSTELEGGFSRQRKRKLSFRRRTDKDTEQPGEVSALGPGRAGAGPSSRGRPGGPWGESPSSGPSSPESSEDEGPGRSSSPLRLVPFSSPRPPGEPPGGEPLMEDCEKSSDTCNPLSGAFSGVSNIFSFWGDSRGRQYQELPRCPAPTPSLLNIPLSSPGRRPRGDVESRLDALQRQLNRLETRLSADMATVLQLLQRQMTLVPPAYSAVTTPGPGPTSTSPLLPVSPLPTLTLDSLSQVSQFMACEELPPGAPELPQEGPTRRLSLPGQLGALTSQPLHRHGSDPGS
Chain of Thyrotropin-releasing hormone receptor (Homo sapiens) (P34981 whole entry, looked up): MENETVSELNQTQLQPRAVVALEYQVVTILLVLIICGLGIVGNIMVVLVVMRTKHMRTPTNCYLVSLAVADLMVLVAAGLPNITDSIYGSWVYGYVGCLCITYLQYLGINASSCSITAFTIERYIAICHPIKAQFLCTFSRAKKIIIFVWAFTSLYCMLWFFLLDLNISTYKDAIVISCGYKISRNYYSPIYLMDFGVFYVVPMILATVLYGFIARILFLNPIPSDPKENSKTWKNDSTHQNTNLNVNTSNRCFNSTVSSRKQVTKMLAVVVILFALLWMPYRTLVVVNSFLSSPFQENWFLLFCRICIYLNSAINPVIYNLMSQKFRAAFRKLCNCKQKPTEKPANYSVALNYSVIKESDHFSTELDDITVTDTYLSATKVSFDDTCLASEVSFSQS
Chain of Cytochrome P450 2C19 (Homo sapiens) (P33261 whole entry, looked up): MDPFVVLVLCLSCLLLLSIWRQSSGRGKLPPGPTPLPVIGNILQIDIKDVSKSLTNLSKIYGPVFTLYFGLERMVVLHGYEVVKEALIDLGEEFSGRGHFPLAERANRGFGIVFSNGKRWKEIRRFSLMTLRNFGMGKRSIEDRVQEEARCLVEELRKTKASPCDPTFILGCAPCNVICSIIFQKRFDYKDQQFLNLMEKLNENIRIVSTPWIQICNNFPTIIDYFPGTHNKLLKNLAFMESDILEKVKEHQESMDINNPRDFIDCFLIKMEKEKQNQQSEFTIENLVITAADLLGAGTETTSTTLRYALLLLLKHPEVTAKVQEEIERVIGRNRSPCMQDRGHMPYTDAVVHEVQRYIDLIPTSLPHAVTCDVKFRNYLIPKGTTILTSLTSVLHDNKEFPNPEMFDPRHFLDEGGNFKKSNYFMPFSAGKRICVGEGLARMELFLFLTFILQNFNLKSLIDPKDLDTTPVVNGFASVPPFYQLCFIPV

N#C/C(=C1\SCC(c2ccccc2Cl)S1)n1ccnc1 (configuration not stated)
active: [7] 26.6 µM | [9] 14.1 µM | [10] 2.19 µM | [11] 0.0776 µM | [12] 2.45 µM | [13] 0.871 µM
not listed: [15]
inactive: all other assays above

CCOC(=O)OCC
active: [10] 23.3 µM | [13] 41.5 µM
not listed: [8] | [9] | [15]
inactive: all other assays above

COc1cc2[nH]c(=O)[nH]c(=O)c2cc1OC
not listed: [13]
inactive: all other assays above

C=CC(C)(O)CCCC(C)CCCC(C)CCCC(C)C (configuration not stated)
active: [7] 24.2 µM | [13] 35.4 µM
not listed: [8] | [9] | [10] | [12] | [15]
inactive: all other assays above

CC(C)=CC=O
not listed: [8] | [9] | [11] | [13] | [15]
inactive: all other assays above

COC(OC)(C(=O)c1ccccc1)c1ccccc1
active: [7] 24.3 µM | [11] 10 µM | [12] 20 µM
not listed: [8] | [9] | [10] | [15]
inactive: all other assays above

CCCCC(CC)C(=O)OCCOCCOCCOCCOC(=O)C(CC)CCCC (configuration not stated)
inactive: [1] | [2] | [3] | [4] | [5] | [6]
active: [7] 48.6 µM | [11] 22.4 µM | [12] 12.6 µM | [13] 31.7 µM | [15] 12.6 µM

CC1=NN(c2ccc(C(=O)O)cc2)C(=O)C1
not listed: [8] | [9] | [10] | [11] | [15]
inactive: all other assays above

O=C(O)c1ccccc1NCCc1ccccc1
active: [7] 23.7 µM | [12] 13.8 µM
not listed: [8] | [9] | [10] | [11] | [13]
inactive: all other assays above

CO[C@H]1O[C@H](CO)[C@@H](O)[C@H](O)[C@H]1O
not listed: [8] | [9] | [10]
inactive: all other assays above

O=C(CCCN1CCN(c2ccc(F)cc2)CC1)NC1c2ccccc2CSc2ccccc21 (configuration not stated)
inactive: [1] | [3] | [4] | [5] | [6] | [7]
active: [2] 21.1 µM | [11] 4.36 µM | [12] 6.92 µM | [14] 1.9 µM

Nc1c(I)cc(I)c(C(=O)N(CCC(=O)O)c2ccccc2)c1I
active: [7] 26.6 µM
not listed: [8] | [9] | [11] | [12] | [13]
inactive: all other assays above

O=S1OCCO1
not listed: [8] | [9] | [10] | [13]
inactive: all other assays above

CC(C)c1nnc2ccc(-c3ocnc3-c3cc(F)ccc3F)cn12
active: [7] 48.6 µM | [12] 5.64 µM | [13] 35.6 µM
not listed: [8] | [9] | [10] | [11]
inactive: all other assays above

CCC(C(=O)OCCN(CC)CC)c1ccccc1 (configuration not stated)
active: [13] 11.5 µM
not listed: [8] | [9] | [10]
inactive: all other assays above

CCOC(=O)c1ccccc1C
not listed: [8] | [9] | [11] | [12] | [13]
inactive: all other assays above

COC(=O)c1cc(Cl)ccc1NS(=O)(=O)C(F)(F)F
active: [13] 0.55 µM
not listed: [8] | [9] | [10] | [15]
inactive: all other assays above

CCCCCCCCCCCC[N+](C)(C)CC(=O)[O-]
not listed: [8] | [9] | [10] | [11] | [13]
inactive: all other assays above

O=C(O)c1cccc(O)c1
active: [11] 40.2 µM
not listed: [8] | [9] | [12] | [13]
inactive: all other assays above

C1COCO1
not listed: [8] | [9] | [12]
inactive: all other assays above
